From PubChem BioAssay AID1159580 (chemical genetic matrix, 2015)
In all, about 5,500 compounds went through this assay and about 2,000 (36%) were called active. Another 18% or so got no clear call; they are omitted. No stated cut-off is given here; in the data, active means normalized growth mostly below about 0.91 (no sharp cut-off); inconclusive means no clear call, values can overlap the other calls; inactive means mostly above about 0.92. Some of the results follow.

Test: chemical genetic growth profiling, strain panel (AID 1159580);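 further: tested at 20 µM; growth read once vehicle control cultures reached saturation at 30 °C; 1 = growth at the plate median or of vehicle wells; lower values mean less growth of the strain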
Conditions: growth OD
[1] = S. cerevisiae deletion strains, locus YDL101C, strain DUN1, active compounds read low
[2] = S. cerevisiae deletion strains, locus YHR030C, strain SLT2, active compounds read low

Measured: normalized growth

N=C(N)SCc1c(F)cccc1Cl
inactive: S. cerevisiae deletion strains, locus YAL013W, strain DEP1, active compounds read low 0.996 | S. cerevisiae deletion strains, locus YBR229C, strain ROT2, active compounds read low 0.986 | S. cerevisiae deletion strains, locus YCL061C, strain MRC1, active compounds read low 1.01 | [1] 0.968 | S. cerevisiae deletion strains, locus YDL134C, strain PPH21, active compounds read low 1 | S. cerevisiae deletion strains, locus YDR150W, strain NUM1, active compounds read low 0.984 | S. cerevisiae deletion strains, locus YEL061C, strain CIN8, active compounds read low 0.98 | S. cerevisiae deletion strains, locus YGR078C, strain PAC10, active compounds read low 0.989 | S. cerevisiae deletion strains, locus YGR229C, strain SMI1, active compounds read low 0.998 | [2] 0.947 | S. cerevisiae deletion strains, locus YHR087W, strain rtc3, active compounds read low 0.978 | S. cerevisiae deletion strains, locus YJR043C, strain POL32, active compounds read low 0.99 | S. cerevisiae deletion strains, locus YJR075W, strain HOC1, active compounds read low 0.991 | S. cerevisiae deletion strains, locus YKL190W, strain CNB1, active compounds read low 0.983 | S. cerevisiae deletion strains, locus YLR039C, strain RIC1, active compounds read low 0.978 | S. cerevisiae deletion strains, locus YLR058C, strain SHM2 (second series), active compounds read low 0.986 | S. cerevisiae deletion strains, locus YLR085C, strain ARP6, active compounds read low 0.993 | S. cerevisiae deletion strains, locus YLR262C, strain YPT6, active compounds read low 0.989 | S. cerevisiae deletion strains, locus YML094W, strain GIM5, active compounds read low 0.935 | S. cerevisiae deletion strains, locus YMR219W, strain ESC1, active compounds read low 1 | S. cerevisiae deletion strains, locus YMR263W, strain SAP30, active compounds read low 1.04 | S. cerevisiae deletion strains, locus YNL128W, strain TEP1, active compounds read low 0.968 | S. cerevisiae deletion strains, locus YNL153C, strain GIM3, active compounds read low 1.01 | S. cerevisiae deletion strains, locus YNL298W, strain CLA4 (second series), active compounds read low 0.96 | S. cerevisiae deletion strains, locus YNL322C, strain KRE1, active compounds read low 0.982 | S. cerevisiae deletion strains, locus YNR030W, strain Alg12, active compounds read low 0.975 | S. cerevisiae deletion strains, locus YPL055C, strain LGE1, active compounds read low 0.956 | S. cerevisiae deletion strains, locus YPL241C, strain CIN2, active compounds read low 1.12 | S. cerevisiae deletion strains, locus YPR135W, strain CTF4, active compounds read low 0.896 | S. cerevisiae strains, strain wild type, active compounds read low 0.986

N/C(=N/OCc1c(F)cccc1Cl)c1ccc(Cl)cc1
inactive: S. cerevisiae deletion strains, locus YAR019C, strain CDC15, active compounds read low 0.914 | S. cerevisiae deletion strains, locus YBL105C, strain PKC1, active compounds read low 0.922 | S. cerevisiae deletion strains, locus YBR135W, strain CKS1, active compounds read low 0.929 | S. cerevisiae deletion strains, locus YBR136W, strain MEC1, active compounds read low 0.92 | S. cerevisiae deletion strains, locus YBR160W, strain CDC28, active compounds read low 0.932 | S. cerevisiae deletion strains, locus YDL017W, strain CDC7, active compounds read low 0.921 | S. cerevisiae deletion strains, locus YDL028C, strain MPS1, active compounds read low 0.93 | [1] 0.921 | S. cerevisiae deletion strains, locus YDL108W, strain KIN28, active compounds read low 0.922 | S. cerevisiae deletion strains, locus YDL132W, strain cdc53, active compounds read low 0.95 | S. cerevisiae deletion strains, locus YDL214C, strain PRR2, active compounds read low 0.91 | S. cerevisiae deletion strains, locus YDR052C, strain DBF4, active compounds read low 0.941 | S. cerevisiae deletion strains, locus YDR054C, strain cdc34, active compounds read low 0.905 | S. cerevisiae deletion strains, locus YDR226W, strain ADK1, active compounds read low 0.905 | S. cerevisiae deletion strains, locus YDR477W, strain SNF1, active compounds read low 0.92 | S. cerevisiae deletion strains, locus YER123W, strain YCK3, active compounds read low 0.934 | S. cerevisiae deletion strains, locus YER133W, strain GLC7, active compounds read low 0.912 | S. cerevisiae deletion strains, locus YFL009W, strain cdc4, active compounds read low 0.913 | S. cerevisiae deletion strains, locus YFL029C, strain CAK1, active compounds read low 0.922 | S. cerevisiae deletion strains, locus YFR003C, strain YPI1, active compounds read low 0.924 | S. cerevisiae deletion strains, locus YFR019W, strain FAB1, active compounds read low 0.914 | S. cerevisiae deletion strains, locus YFR028C, strain CDC14, active compounds read low 0.94 | S. cerevisiae deletion strains, locus YGR040W, strain KSS1, active compounds read low 0.919 | S. cerevisiae deletion strains, locus YGR052W, strain FMP48, active compounds read low 0.925 | S. cerevisiae deletion strains, locus YGR092W, strain DBF2, active compounds read low 0.824 | S. cerevisiae deletion strains, locus YHR082C, strain KSP1, active compounds read low 0.974 | S. cerevisiae deletion strains, locus YHR205W, strain SCH9, active compounds read low 0.765 | S. cerevisiae deletion strains, locus YIL147C, strain SLN1, active compounds read low 0.916 | S. cerevisiae deletion strains, locus YJL095W, strain BCK1, active compounds read low 0.842 | S. cerevisiae deletion strains, locus YJL128C, strain PBS2, active compounds read low 0.945 | S. cerevisiae deletion strains, locus YJL157C, strain FAR1, active compounds read low 0.929 | S. cerevisiae deletion strains, locus YJR016C, strain ILV3, active compounds read low 0.929 | S. cerevisiae deletion strains, locus YJR066W, strain TOR1 (second series), active compounds read low 0.962 | S. cerevisiae deletion strains, locus YJR066W, strain TOR1, active compounds read low 0.93 | S. cerevisiae deletion strains, locus YKL048C, strain ELM1, active compounds read low 0.903 | S. cerevisiae deletion strains, locus YKL067W, strain YNK1, active compounds read low 0.923 | S. cerevisiae deletion strains, locus YKL101W, strain HSL1, active compounds read low 0.911 | S. cerevisiae deletion strains, locus YKL193C, strain SDS22, active compounds read low 0.907 | S. cerevisiae deletion strains, locus YKL203C, strain TOR2, active compounds read low 0.997 | S. cerevisiae deletion strains, locus YLR133W, strain CKI1, active compounds read low 0.935 | S. cerevisiae deletion strains, locus YLR403W, strain SFP1, active compounds read low 0.847 | S. cerevisiae deletion strains, locus YML070W, strain DAK1, active compounds read low 0.909 | S. cerevisiae deletion strains, locus YMR001C, strain CDC5, active compounds read low 0.916 | S. cerevisiae deletion strains, locus YMR205C, strain PFK2 (second series), active compounds read low 0.886 | S. cerevisiae deletion strains, locus YMR277W, strain FCP1, active compounds read low 0.919 | S. cerevisiae deletion strains, locus YNL006W, strain LST8, active compounds read low 0.928 | S. cerevisiae deletion strains, locus YNL020C, strain ARK1, active compounds read low 0.926 | S. cerevisiae deletion strains, locus YNL161W, strain CBK1, active compounds read low 0.916 | S. cerevisiae deletion strains, locus YNL183C, strain NPR1, active compounds read low 0.956 | S. cerevisiae deletion strains, locus YNL207W, strain RIO2, active compounds read low 0.903 | S. cerevisiae deletion strains, locus YNL222W, strain SSU72, active compounds read low 0.933 | S. cerevisiae deletion strains, locus YNL307C, strain MCK1 (second series), active compounds read low 0.917 | S. cerevisiae deletion strains, locus YOL078W, strain AVO1, active compounds read low 0.915 | S. cerevisiae deletion strains, locus YOL136C, strain PFK27, active compounds read low 0.901 | S. cerevisiae deletion strains, locus YOR061W, strain CKA2, active compounds read low 0.966 | S. cerevisiae deletion strains, locus YOR119C, strain RIO1, active compounds read low 0.983 | S. cerevisiae deletion strains, locus YOR231W, strain MKK1, active compounds read low 0.932 | S. cerevisiae deletion strains, locus YOR329C, strain SCD5, active compounds read low 0.915 | S. cerevisiae deletion strains, locus YPL031C, strain PHO85, active compounds read low 0.902 | S. cerevisiae deletion strains, locus YPL153C, strain RAD53, active compounds read low 0.933 | S. cerevisiae deletion strains, locus YPL204W, strain HRR25, active compounds read low 0.908 | S. cerevisiae deletion strains, locus YPL209C, strain IPL1, active compounds read low 0.919 | S. cerevisiae deletion strains, locus YPR025C, strain CCL1, active compounds read low 0.926 | S. cerevisiae deletion strains, locus YPR106W, strain ISR1, active compounds read low 0.915 | S. cerevisiae deletion strains, locus YPR111W, strain DBF20, active compounds read low 0.911 | S. cerevisiae deletion strains, strain NNK1, active compounds read low 0.899 | S. cerevisiae deletion strains, strain TSCII, active compounds read low 0.91
active: [2] 0.721 | S. cerevisiae deletion strains, locus YHR079C, strain IRE1, active compounds read low 0.326 | S. cerevisiae deletion strains, locus YLR113W, strain HOG1, active compounds read low 0.785 | S. cerevisiae deletion strains, locus YPL256C, strain CLN2, active compounds read low 0.767
